# Assay results from PubChem BioAssay.
# Where “and” joins values, the source holds several entries; their conditions need not be identical. Identical values can stand only once. Calls of active or inactive are those of the source.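 The calls were made as follows, unless noted: active = thallium flux through the channel raised or lowered by more than 3 SD from vehicle-only wells, actives on both sides; inactive = the rest.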
# How the values were obtained:
# [1] = Wnt pathway potentiators raising nuclear beta-catenin – imaging, WNT3A-conditioned medium, mouse C2C12, NPC library, primary screen (AID 1117326; in the data active = nuclear beta-catenin stimulation mostly above about 4.2%, no sharp cut-off; inactive = mostly below about 10%); settings: stronger effect = higher value
# [2] = stimulators of insulin release from INS-1E, primary screen, cell-based, 5 mM glucose, NPC library (AID 1117329;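 active = compound raises insulin release from rat beta cells at 5 mM glucose, no numeric limit stated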); settings: rat INS-1E insulin secretion, at 10 µM, stronger effect = higher value
# [3] = growth inhibition of GSK3B-pretreated HCT116 cells – cell-based, CellTiter-Glo, 0.2 to 20 µM (AID 1117336;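 active = compounds lowering colon cancer cell viability after pretreatment blocking the GSK3B kinase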); settings: HCT116 viability after GSK3B inhibitor, at 20 µM, stronger effect = higher value
# [4] = inhibition of endothelial tube formation, primary screen, imaging, VEGF stimulated, CD31 staining, tube area, NPC library (AID 1117340;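 active = compound that reduces growth-factor-driven endothelial tube area in a mixed cell culture, no cutoff stated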); settings: VEGF-stimulated ADSC/ECFC co-culture, at 10 µM, stronger effect = higher value
# [5] = GLP1 release stimulators, primary, NCI-H716, NPC library (AID 1117341;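 active = compound raises GLP1 secretion from the human gut endocrine cells, with no numeric limit stated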); settings: NCI-H716 cells, at 10 µM, stronger effect = higher value
# [6] = HCT116 colon cancer cell growth inhibition, primary screen, CellTiter-Glo luminescence, NPC library (AID 1117342;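 active = compounds that lower survival of HCT116 colon cancer cells in the luminescence readout, no numeric limit stated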); settings: at 20 µM (top of the series)
# [7] = reduced SW480 viability measured with CellTiter-Glo, NPC library, primary (AID 1117343;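 active = compounds that lower viability of the colon cancer cells in the luminescence readout, with no numeric limit stated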); settings: CellTiter-Glo luminescence; at 20 µM (top of the series)
# [8] = NPC library primary testing for decreased DLD-1 cell viability via CellTiter-Glo (AID 1117346;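 active = compounds that lower survival of DLD-1 colon cancer cells in the luminescence readout, no cutoff given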); settings: DLD-1 viability, CellTiter-Glo luminescence; at 20 µM (top of the series)
# [9] = target: 6-phosphogluconate dehydrogenase, decarboxylating (Homo sapiens) (UniProt P52209); assay: inhibition of human phosphogluconate dehydrogenase – biochemical, recombinant enzyme, NADPH absorbance, primary screen (AID 1159550;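 active = at least 20% inhibition of 6-phosphogluconate dehydrogenase activity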); settings: recombinant 6PGD, NADPH absorbance 341 nm; at 10 µM; stronger effect = higher value
# [10] = modulation of C. elegans fzo-1 (AID 1259413; call rule not given here;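 also: fzo-1 mutant C. elegans worms in liquid wells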); settings: C. elegans fzo-1 modulator screen, mean read-out; stronger effect = higher value
# [11] = EMT-state selective cytotoxicity in co-culture – imaging, PC-3E GFP, TEM4-18 mCherry, primary screen (AID 1345086;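 active = compounds killing one labelled cell type while sparing the other, by normalised counts and ratio limits, not self-fluorescent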;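 as to all read-outs here: cells exposed to compound for 72 h before imaging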;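 as to red/green cell ratio (normalised): normalised mesenchymal count divided by normalised epithelial count so high means epithelial killing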); settings: PC-3E GFP / TEM4-18 mCherry co-culture, imaging cell counts, at 1 µM; for red/green cell ratio (normalised): actives lie on both sides, counts scaled to control wells, 1 = unselective
# [12] = MELAS cybrid and Rieske KO viability enhancers – cell-based, MELAS cybrids, Rieske KO mouse fibroblasts, CellTiter-Glo, primary screen (AID 1508586;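 active = mean z-score across replicates of 1.96 or higher in either the MELAS or the Rieske mutant cell line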;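 also: z relative to plate mean and SD of compound and empty wells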); settings: low glucose
# [13] = target: NAD(+) hydrolase SARM1 (Homo sapiens) (UniProt Q6SZW1); assay: blocking NAD cleavage by SARM1 SAM-TIR – cell lysate, NAD-Glo luminescence (AID 1508614;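 active = compound whose remaining NAD level is above about 45 nM, limit read from the data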;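 also: higher remaining NAD means stronger inhibition of SARM1 NADase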); settings: SAM-TIR HEK293T lysate NADase, at 1 µM, stronger effect = higher value
# [14] = target: Mitogen-activated protein kinase 7 (Homo sapiens) (UniProt Q13164); assay: Gal4-ERK5 driven luciferase induction – cell-based, HTS, primary screen (AID 1508626;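 active = luciferase signal above three times the same-plate solvent-only control wells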;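 also: luciferase driven by Gal4-ERK5 fusion binding five Gal4 sites before minimal TATA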); settings: HeLa Gal4-ERK5 transactivation, 18 h, at 5 µM, stronger effect = higher value
# F380Y = assay: BK channel mutant inhibitors and activators – cell-based, U2OS BacMam, thallium flux, beta subunits, selectivity assay, profiling panel (AID 1259406); settings: U2OS BacMam BK variants, at 30 µM;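 also: initial slope of Thallos dye fluorescence rise after thallium is added; log ratio against the mean of 0.3% DMSO vehicle wells on the same plate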
# F380Y/beta1 = assay: as above; settings: U2OS BacMam BK variants, at 30 µM
# F380Y/beta2Delta = assay: as above; settings: U2OS BacMam BK variants, at 30 µM
# F380Y/beta4 = assay: as above; settings: U2OS BacMam BK variants, at 30 µM
# [15] = growth inhibition, single agents and combos, ICB984, cell-based, cisplatin or BGB combos, synergistic combos for chromothripsis tumors (AID 1671451; call rule not given here;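 also: cells exposed for 96 hours before readout; 0% = vehicle DMSO and 100% = killing by high DMSO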); settings: ICB984 medulloblastoma cells, drug combinations, stronger effect = higher value
# [16] = measured here: epithelial PC-3E GFP cell survival
# [17] = measured here: mesenchymal TEM4-18 mCherry cell survival
# [18] = MELAS cybrid survival, CellTiter-Glo 48 h, stronger effect = higher value
# [19] = Rieske KO mouse fibroblast survival, CellTiter-Glo 72 h
# Chain of NAD(+) hydrolase SARM1 (Homo sapiens) (Q6SZW1 whole entry, looked up, the tested form may be a part): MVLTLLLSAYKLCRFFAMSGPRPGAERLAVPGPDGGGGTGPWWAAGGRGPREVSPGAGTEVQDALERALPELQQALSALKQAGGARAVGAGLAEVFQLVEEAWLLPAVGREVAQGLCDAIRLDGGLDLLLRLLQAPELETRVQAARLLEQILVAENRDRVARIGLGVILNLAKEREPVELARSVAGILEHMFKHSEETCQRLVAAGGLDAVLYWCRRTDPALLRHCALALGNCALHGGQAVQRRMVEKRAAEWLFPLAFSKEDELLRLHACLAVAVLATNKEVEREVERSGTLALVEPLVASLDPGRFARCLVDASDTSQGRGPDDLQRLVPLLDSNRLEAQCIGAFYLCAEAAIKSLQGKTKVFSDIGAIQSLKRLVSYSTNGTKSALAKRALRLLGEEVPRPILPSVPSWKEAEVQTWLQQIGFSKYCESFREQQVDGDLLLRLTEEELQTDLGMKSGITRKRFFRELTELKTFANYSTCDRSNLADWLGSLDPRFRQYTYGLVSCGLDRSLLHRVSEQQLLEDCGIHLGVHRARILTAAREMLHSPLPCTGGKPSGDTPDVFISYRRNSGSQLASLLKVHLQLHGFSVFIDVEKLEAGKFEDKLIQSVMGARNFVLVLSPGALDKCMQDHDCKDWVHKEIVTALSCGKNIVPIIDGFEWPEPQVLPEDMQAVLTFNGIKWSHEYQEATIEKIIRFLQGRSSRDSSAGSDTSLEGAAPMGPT
# Chain of Mitogen-activated protein kinase 7 (Homo sapiens) (Q13164 whole entry, looked up, the tested form may be a part): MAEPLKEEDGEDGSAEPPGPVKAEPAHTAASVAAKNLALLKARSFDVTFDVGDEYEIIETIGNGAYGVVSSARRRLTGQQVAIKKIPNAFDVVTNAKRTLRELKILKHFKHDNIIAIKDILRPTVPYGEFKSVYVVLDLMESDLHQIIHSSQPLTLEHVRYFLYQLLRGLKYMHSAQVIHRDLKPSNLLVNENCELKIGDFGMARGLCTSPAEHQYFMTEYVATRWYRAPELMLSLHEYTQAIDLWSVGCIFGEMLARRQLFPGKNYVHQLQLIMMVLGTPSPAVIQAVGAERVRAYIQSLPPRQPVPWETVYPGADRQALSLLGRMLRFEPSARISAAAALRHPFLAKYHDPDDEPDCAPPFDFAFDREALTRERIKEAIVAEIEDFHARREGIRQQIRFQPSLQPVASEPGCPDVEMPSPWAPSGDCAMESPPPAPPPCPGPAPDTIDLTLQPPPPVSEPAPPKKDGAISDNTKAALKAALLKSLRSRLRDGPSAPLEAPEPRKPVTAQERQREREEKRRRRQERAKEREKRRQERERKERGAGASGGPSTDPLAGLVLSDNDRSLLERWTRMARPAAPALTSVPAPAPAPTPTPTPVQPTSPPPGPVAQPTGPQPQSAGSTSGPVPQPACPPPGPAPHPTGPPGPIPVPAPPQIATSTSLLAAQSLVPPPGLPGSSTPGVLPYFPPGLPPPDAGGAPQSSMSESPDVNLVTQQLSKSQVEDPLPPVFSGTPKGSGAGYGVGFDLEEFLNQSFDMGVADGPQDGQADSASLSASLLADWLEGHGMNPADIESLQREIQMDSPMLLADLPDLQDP
# Chain of 6-phosphogluconate dehydrogenase, decarboxylating (Homo sapiens) (P52209 whole entry, looked up): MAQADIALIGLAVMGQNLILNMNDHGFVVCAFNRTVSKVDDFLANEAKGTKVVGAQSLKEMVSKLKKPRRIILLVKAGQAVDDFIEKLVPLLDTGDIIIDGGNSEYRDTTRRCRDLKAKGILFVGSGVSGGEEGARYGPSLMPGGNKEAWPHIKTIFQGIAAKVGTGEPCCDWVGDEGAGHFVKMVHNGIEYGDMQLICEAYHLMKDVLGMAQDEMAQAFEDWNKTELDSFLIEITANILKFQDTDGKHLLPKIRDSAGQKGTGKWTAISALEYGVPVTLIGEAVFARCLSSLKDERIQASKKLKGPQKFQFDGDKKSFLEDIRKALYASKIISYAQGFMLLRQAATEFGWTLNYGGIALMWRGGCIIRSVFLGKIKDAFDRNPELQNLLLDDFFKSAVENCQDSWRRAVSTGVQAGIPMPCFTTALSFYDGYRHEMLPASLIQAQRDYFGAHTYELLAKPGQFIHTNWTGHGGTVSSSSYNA
smiles,measurement,setting,value
Oc1c(Cl)cc(Cl)c2cccnc12,nuclear beta-catenin stimulation,[1]; at 10 µM,25.3% (inactive)
same,nuclear beta-catenin stimulation,"[1]; stimulation, at 2 µM",10.8%
same,insulin secretion stimulation,[2],-1.7% (inactive)
same,viability decrease,[3],90.7% (active)
same,tube area decrease,[4],102% (active)
same,GLP1 secretion stimulation,[5],5.7% (inactive)
same,inhibition of viability,[6],91.3% (active)
same,viability decrease (inhibition),[7],111% (active)
same,viability decrease (inhibition),[8],90% (active)
same,inhibition,[9],13% (inactive)
same,mean signal,[10],244 (inactive)
same,red/green cell ratio (normalised),[11],0.97 (inactive)
same,normalised cell number,[11]; [16],1.04
same,normalised cell number,[11]; [17],1.01
same,z-score,[12]; [18],-0.426 (inactive) and -0.351 (inactive)
same,z-score,[12]; [19],0.846 and 0.186
same,remaining NAD,[13],10 nM (inactive)
same,luciferase signal,[14],48 AU (inactive)
same,log fold change Tl+ flux,F380Y,0.177 (active)
same,log fold change Tl+ flux,F380Y/beta1,0.135 (active)
same,log fold change Tl+ flux,F380Y/beta2Delta,0.437 (active)
same,log fold change Tl+ flux,F380Y/beta4,0.326 (active)
COc1c(N2CCNC(C)C2)c(F)cc2c(=O)c(C(=O)O)cn(C3CC3)c12 (centres undefined),nuclear beta-catenin stimulation,[1]; at 10 µM,0.7% (inactive)
same,nuclear beta-catenin stimulation,"[1]; stimulation, at 2 µM",2.5%
same,insulin secretion stimulation,[2],-1.15% (inactive)
same,viability decrease,[3],6.2% (inactive)
same,tube area decrease,[4],-12.3% (inactive)
same,GLP1 secretion stimulation,[5],-2.4% (inactive)
same,inhibition of viability,[6],25.9% (inactive)
same,viability decrease (inhibition),[7],-16.2% (inactive)
same,viability decrease (inhibition),[8],-9.8% (inactive)
same,inhibition,[9],-4.88% (inactive)
same,mean signal,[10],254 (inactive)
same,red/green cell ratio (normalised),[11],0.98 (inactive) and 0.92 (inactive)
same,normalised cell number,[11]; [16],1.12 and 1.14
same,normalised cell number,[11]; [17],1.11 and 1.05
same,z-score,[12]; [18],0.506 (inactive) and 0.393 (inactive)
same,z-score,[12]; [19],-0.687 and -0.598
same,remaining NAD,[13],10 nM (inactive)
same,luciferase signal,[14],72 AU (inactive)
same,inhibition,"[15]; BGB IC20 combo, at 0.005 µM",6.38% and 0.318%
same,inhibition,"[15]; BGB IC40 combo, at 0.005 µM",-11.2% and -13.7%
same,inhibition,"[15]; BGB IC40 combo, at 0.05 µM",-11.7% and 20.2%
same,inhibition,[15]; at 0.5 µM,-18.4% (inactive) and -24.4% (inactive)
same,inhibition,"[15]; cisplatin combo, at 0.05 µM",-15.7% and 18%
same,inhibition,"[15]; cisplatin combo, at 0.5 µM",-12.4% and -7.73%
same,inhibition,"[15]; cisplatin combo, at 5 µM",-26.5% and -51.5%
same,inhibition,"[15]; measured here: 5 uM single agent, at 5 µM",-2.69% and -3.52%
same,log fold change Tl+ flux,F380Y,-0.00177 (inactive)
same,log fold change Tl+ flux,F380Y/beta1,-0.0535 (inactive)
same,log fold change Tl+ flux,F380Y/beta2Delta,-0.045 (inactive)
same,log fold change Tl+ flux,F380Y/beta4,-0.0127 (inactive)
O=C(C1CCCCC1)N1CC(=O)N2CCc3ccccc3C2C1 (centres undefined),nuclear beta-catenin stimulation,[1]; at 10 µM,-0.4% (inactive)
same,nuclear beta-catenin stimulation,"[1]; stimulation, at 2 µM",-1.1%
same,insulin secretion stimulation,[2],2.5% (inactive)
same,viability decrease,[3],-3.8% (inactive)
same,tube area decrease,[4],-2.6% (inactive)
same,GLP1 secretion stimulation,[5],-2.7% (inactive)
same,inhibition of viability,[6],-11.5% (inactive)
same,viability decrease (inhibition),[7],19.5% (inactive)
same,viability decrease (inhibition),[8],-16.7% (inactive)
same,inhibition,[9],-0.949% (inactive)
same,mean signal,[10],236 (inactive)
same,red/green cell ratio (normalised),[11],1.48 (inactive)
same,normalised cell number,[11]; [16],0.96
same,normalised cell number,[11]; [17],1.42
same,z-score,[12]; [18],-0.396 (inactive) and 0.0285 (inactive) and 0.65 (inactive)
same,z-score,[12]; [19],-0.176 and 0.00765 and 0.589
same,remaining NAD,[13],10 nM (inactive)
same,luciferase signal,[14],32 AU (inactive)
same,log fold change Tl+ flux,F380Y,0.0282 (inactive)
same,log fold change Tl+ flux,F380Y/beta1,0.027 (inactive)
same,log fold change Tl+ flux,F380Y/beta2Delta,0.0335 (inactive)
same,log fold change Tl+ flux,F380Y/beta4,0.0341 (inactive)
